Reference: PubChem BioAssay (Tox21)
Inconclusive results are not listed. Active and inactive are the calls of the source. Unless noted, the call rests on the fitted dose curve; in most records, active means well fitted curve in the direction sought with a large enough effect in the repeat runs; inconclusive means weak or mixed curves; inactive means no such curve, though single readings can be large; an effect the other way counts as inactive or inconclusive.

Tests used:
[1] = A CellTox Green Cytotoxicity Assay to monitor cytotoxicity in HepG2 cells - 8 hour (AID 1224890); further: nearly all actives have a fitted effect of over 45% in size
Summary of the method: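 HepG2 cells, 600/well, preincubated 5 h with CellTox Green dye, then exposed to Tox21 compounds in DMSO at 37 C for up to 40 h. Dead-cell DNA fluorescence read at the indicated time point.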

[2] = qHTS assay to identify small molecule antagonists of the androgen receptor (AR) signaling pathway using the MDA cell line in the presence of 0.5 nM R1881 - cell viability counter screen (AID 1259242); further: nearly all actives have a fitted effect of over 45% in size
Summary of the method: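 MDA-kb2 cells (MMTV-luciferase, AR/GR responsive) were treated with compounds plus 0.5 nM R1881 (final) for 16 hr at 37C, 0% CO2. Viability was then read in the same wells as live-cell protease fluorescence (CellTiter-Fluor, 30 min).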

[3] = target: Estrogen receptor (Homo sapiens) (UniProt P03372); assay: qHTS assay to identify small molecule antagonists of the estrogen receptor alpha (ER-alpha) signaling pathway using the BG1 cell line in the presence of 0.1 nM 17-beta-estradiol (AID 1259244); further: nearly all actives have a fitted effect of over 50% in size
Summary of the method: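 VM7Luc4E2 cells (endogenous full-length ER-alpha, 4×ERE-luciferase), kept 5 days in phenol red-free, charcoal-stripped FBS medium; 4,000 cells/well. Compounds added with 0.1 nM (final) 17beta-estradiol, 22 hr at 37C; luminescence read with ONE-Glo after 30 min.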

[4] = qHTS assay to identify small molecule HDAC inhibitors (AID 1259364); further: top concentration of the series differs between compounds; nearly all actives have a fitted effect of over 45% in size
Summary of the method: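 Wild-type HCT-116 cells, plated overnight at 37 C, exposed to compounds 2 hr at 37 C; luminogenic HDAC-Glo substrate then added 30 min at room temperature. Luminescence reports relative endogenous class I/II HDAC activity.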

[5] = qHTS assay to identify small molecule HDAC inhibitors - cell viability counter screen (AID 1259365); further: series mostly up to about 92 µM; nearly all actives have a fitted effect of over 50% in size
Summary of the method: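 Luminescence from CellTiter-Glo, developed 30min at room temperature, reports viability of wild-type HCT-116 cells treated 2hr with compounds at 37 C and 5% CO2 after overnight plating.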

[6] = qHTS assay to identify small molecule antagonists of the sonic hedgehog signaling (Shh) pathway - cell viability counter screen (AID 1259367); further: nearly all actives have a fitted effect of over 55% in size
Summary of the method: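 Cells: 3T3 Gli1-Luc, 2,000/well, 4 hr pre-incubation. Compounds in DMSO, then conditioned medium. Incubation 24 hr, 37C, 5% CO2. CellTiter-Fluor at 23 hr, 1 hr, fluorescence.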

[7] = qHTS assay to identify small molecule agonists of the sonic hedgehog signaling (Shh) pathway (AID 1259368; calls by dose curve;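 further: NIH/3T3-derived 3T3Gli1-Luc cells carrying a stable Gli1-driven firefly luciferase reporter; series mostly up to about 92 µM; nearly all actives have a fitted effect of over 15% in size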)
Summary of the method: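 NIH/3T3-derived 3T3Gli1-Luc cells with stably integrated Gli1-driven firefly luciferase, 2,000 cells/well, compounds added after 4 hr. Incubated 24 hr at 37C, 5% CO2; luminescence read after 30 min with luciferase reagent at room temperature.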

[8] = qHTS assay to identify small molecule antagonists of the sonic hedgehog signaling (Shh) pathway (AID 1259369; calls by dose curve; further: nearly all actives have a fitted effect of over 45% in size; further: potency means the concentration at half of the fitted maximal effect)
Summary of the method: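 NIH/3T3-derived Gli1-Luc reporter cells plated 4 h, dosed with compound, then stimulated with conditioned medium for 24 h at 37 C. Firefly luciferase luminescence read after 30 min with detection reagent at room temperature.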

[9] = target: Estrogen receptor beta (Homo sapiens) (UniProt Q92731); assay: qHTS assay to identify small molecule agonists of the estrogen receptor beta (ER-beta) signaling pathway (AID 1259377; active means well fitted activation curve with a large enough effect in the signal ratio in the repeat runs, not every such curve was filed as active; the % refers to the signal ratio)
Summary of the method: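 HEK293T ER-beta-UAS-bla; 2% charcoal-stripped FBS; cells pre-incubated 6 hr, compound 16 hr, 37C/5% CO2; LiveBLAzer B/G FRET substrate 2 h RT; fluorescence intensity read.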

[10] = target: Estrogen receptor beta (Homo sapiens) (UniProt Q92731); assay: qHTS assay to identify small molecule antagonists of the estrogen receptor beta (ER-beta) signaling pathway (AID 1259378; active means well fitted inhibition curve with a large enough effect in the signal ratio in the repeat runs, not every such curve was filed as active; the % refers to the signal ratio)
Summary of the method: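 Antagonist mode: compounds added to beta-lactamase reporter HEK293T ER-beta-UAS cells stimulated with E2 (1nM final), 16 hr at 37C. LiveBLAzer B/G FRET substrate, 2 hours room temperature, fluorescence read-out.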

[11] = qHTS assay to identify small molecule agonists of the androgen receptor (AR) signaling pathway in the presence of an antagonist - cell viability counter screen (AID 1259379);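 further: MDA-kb2 human breast cancer cells carrying an MMTV luciferase reporter; series mostly up to about 92 µM; nearly all actives have a fitted effect of over 25% in size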
Summary of the method: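 MDA-kb2 cells (MMTV-luciferase, AR/GR), 3,000/well, 5 h attachment, then 3.0 µM nilutamide (final) and compounds at 15 concentrations. Viability by CellTiter-Fluor fluorescence after 16 h at 37 °C, 0% CO2, in the reporter wells.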

[12] = qHTS assay to identify small molecule agonists of the estrogen receptor beta (ER-beta) signaling pathway - cell viability counter screen (AID 1259380); further: nearly all actives have a fitted effect of over 30% in size
Summary of the method: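 ER-beta-UAS-bla HEK293T cells in medium with 2% charcoal-stripped FBS, pre-incubated 6 hr, then treated 16 hr at 37C. Cytotoxicity read in the same wells by CellTiter-Glo luminescence after 30 min at room temperature.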

[13] = qHTS assay to identify small molecule antagonists of the estrogen receptor beta (ER-beta) signaling pathway - cell viability counter screen (AID 1259382);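 further: HEK293T cells carrying ER-beta-UAS-bla reporter stimulated with estradiol; series mostly up to about 92 µM; nearly all actives have a fitted effect of over 55% in size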
Summary of the method: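 ER-beta-UAS-bla HEK293T cells in 2% charcoal-stripped FBS medium, treated with compound plus 1 nM 17-beta-estradiol for 16 h at 37C. Viability read by CellTiter-Glo luminescence after 30 min at room temperature in the same wells.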

[14] = target: Estrogen receptor (Homo sapiens) (UniProt P03372); assay: qHTS assay to identify small molecule agonists of the estrogen receptor alpha (ER-alpha) signaling pathway in the presence of an antagonist (AID 1259383; calls by dose curve; further: top concentration of the series differs between compounds; nearly all actives have a fitted effect of over 15% in size)
Summary of the method: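 VM7Luc4E2 cells express endogenous full-length ER-alpha with an ERE-luciferase reporter and were hormone-deprived for 5 days. Compounds at 15 concentrations were added with 10.0nM ICI-182,780 for 22hr at 37C. Luminescence was read with ONE-Glo.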

[15] = qHTS assay to identify small molecule agonists or antagonists of the thyroid stimulating hormone receptor (TSHR) signaling pathway - wild type cell line counter screen (AID 1259384; calls by dose curve)
Summary of the method: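 Counter screen in untransfected Hek293: compounds (15-point titration, triplicate) plus phosphodiesterase inhibitor Ro20-1724 added after 18 h plating; 30 min RT. Intracellular cAMP via competitive d2/cryptate immunoassay, 1 h incubation.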

[16] = qHTS assay to identify small molecule antagonists of the estrogen receptor alpha (ER-alpha) signaling pathway using the BG1 cell line in the presence of 0.1 nM 17-beta-estradiol - cell viability counter screen (AID 1259241); further: nearly all actives have a fitted effect of over 40% in size
Summary of the method: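 VM7Luc4E2, 4,000 cells/well, phenol red-free medium + 10% charcoal-stripped FBS; 24 hr plating; cpd + 0.1 nM E2 final, 22 hr 37C/5% CO2; CellTiter-Fluor 30 min, fluorescence.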

[17] = target: Androgen receptor (Homo sapiens) (UniProt P10275); assay: qHTS assay to identify small molecule antagonists of the androgen receptor (AR) signaling pathway using the MDA cell line in the presence of 0.5 nM R1881 (AID 1259243); further: nearly all actives have a fitted effect of over 50% in size
Summary of the method: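 MDA-kb2 cells (MMTV-luciferase, responsive to AR and GR) at 3,000/well, rested 5 h at 37C, 0% CO2, then given compounds plus 0.5 nM R1881 (final) for 16 hr. Luciferase read with ONE-Glo after 30 min at room temperature.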

[18] = target: Androgen receptor (Homo sapiens) (UniProt P10275); assay: qHTS assay to identify small molecule agonists of the androgen receptor (AR) signaling pathway in the presence of an antagonist (AID 1259381; calls by dose curve; further: nearly all actives have a fitted effect of over 15% in size)
Summary of the method: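 MDA-kb2 cells carrying MMTV-luciferase (AR/GR responsive), 3,000 cells/well, co-treated with 3.0 uM nilutamide final. Compounds at 15 concentrations, 16 hr at 37C without CO2. Luciferase luminescence read after 30 min with ONE-Glo.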

[19] = qHTS assay to identify small molecule phospholipidosis (PLD) inducers (AID 1259344; active means well fitted curve in the direction sought with a large enough effect; an effect the other way counts as inactive or inconclusive)
Summary of the method: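 Phospholipidosis is scored by imaging LipidTOX-stained pits in HepG2 cells exposed to compound for 24 h at 37 C; pit counts and integrated intensities per well and per cell serve as outputs.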

[20] = qHTS assay to identify small molecule agonists of the sonic hedgehog signaling (Shh) pathway - cell viability counter screen (AID 1259366); further: nearly all actives have a fitted effect of over 50% in size
Summary of the method: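 Cytotoxicity counter screen run in the same wells as the Shh reporter assay. NIH/3T3 cells carrying a Gli1 response element–driven luciferase were treated with DMSO-dissolved compounds for 24hr, and live-cell protease activity was measured with CellTiter-Fluor.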
On the % scale 0 is the no-effect control and ±100 the full control effect.

Androgen receptor (Homo sapiens), sequence (P10275 whole entry, looked up): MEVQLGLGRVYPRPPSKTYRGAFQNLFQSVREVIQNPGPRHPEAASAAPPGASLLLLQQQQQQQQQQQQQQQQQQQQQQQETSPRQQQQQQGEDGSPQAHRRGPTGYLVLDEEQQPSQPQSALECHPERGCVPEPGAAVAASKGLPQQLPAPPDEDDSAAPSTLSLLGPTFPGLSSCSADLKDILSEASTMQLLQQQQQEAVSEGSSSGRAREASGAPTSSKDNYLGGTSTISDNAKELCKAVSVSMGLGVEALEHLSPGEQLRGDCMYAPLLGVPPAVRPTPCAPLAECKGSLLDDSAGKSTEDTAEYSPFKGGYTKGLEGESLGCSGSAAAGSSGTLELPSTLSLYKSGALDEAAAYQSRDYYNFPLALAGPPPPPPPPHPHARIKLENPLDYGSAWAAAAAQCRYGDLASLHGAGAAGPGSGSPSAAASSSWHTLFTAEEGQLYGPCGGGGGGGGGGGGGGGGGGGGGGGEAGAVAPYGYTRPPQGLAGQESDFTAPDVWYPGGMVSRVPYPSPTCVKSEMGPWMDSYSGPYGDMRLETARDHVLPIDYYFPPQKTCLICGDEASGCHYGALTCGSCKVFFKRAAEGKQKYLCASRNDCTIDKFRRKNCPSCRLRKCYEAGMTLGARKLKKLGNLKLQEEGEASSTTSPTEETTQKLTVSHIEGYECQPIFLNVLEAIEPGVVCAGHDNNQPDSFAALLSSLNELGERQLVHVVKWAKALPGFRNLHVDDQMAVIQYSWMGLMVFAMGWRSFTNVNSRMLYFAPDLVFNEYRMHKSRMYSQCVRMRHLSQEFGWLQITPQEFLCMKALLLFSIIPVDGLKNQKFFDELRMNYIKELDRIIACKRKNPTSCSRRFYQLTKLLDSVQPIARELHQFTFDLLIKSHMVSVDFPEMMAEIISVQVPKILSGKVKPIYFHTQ
Estrogen receptor (Homo sapiens), sequence (P03372 whole entry, looked up): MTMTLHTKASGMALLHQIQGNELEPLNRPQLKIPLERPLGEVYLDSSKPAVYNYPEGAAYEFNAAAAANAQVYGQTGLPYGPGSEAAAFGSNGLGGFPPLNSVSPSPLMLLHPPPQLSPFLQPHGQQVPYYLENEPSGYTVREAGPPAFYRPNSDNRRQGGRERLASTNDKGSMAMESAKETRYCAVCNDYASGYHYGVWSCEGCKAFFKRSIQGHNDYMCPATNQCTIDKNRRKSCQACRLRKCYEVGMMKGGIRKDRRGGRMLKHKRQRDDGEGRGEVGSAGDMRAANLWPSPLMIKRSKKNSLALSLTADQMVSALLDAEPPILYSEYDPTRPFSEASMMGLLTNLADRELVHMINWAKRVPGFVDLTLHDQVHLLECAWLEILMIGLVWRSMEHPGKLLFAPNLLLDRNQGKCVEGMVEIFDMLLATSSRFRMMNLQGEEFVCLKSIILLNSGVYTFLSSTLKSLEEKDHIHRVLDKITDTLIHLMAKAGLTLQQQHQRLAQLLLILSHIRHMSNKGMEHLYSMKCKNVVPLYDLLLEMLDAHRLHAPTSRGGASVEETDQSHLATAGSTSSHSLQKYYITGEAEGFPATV
Estrogen receptor beta (Homo sapiens), sequence (Q92731 whole entry, looked up): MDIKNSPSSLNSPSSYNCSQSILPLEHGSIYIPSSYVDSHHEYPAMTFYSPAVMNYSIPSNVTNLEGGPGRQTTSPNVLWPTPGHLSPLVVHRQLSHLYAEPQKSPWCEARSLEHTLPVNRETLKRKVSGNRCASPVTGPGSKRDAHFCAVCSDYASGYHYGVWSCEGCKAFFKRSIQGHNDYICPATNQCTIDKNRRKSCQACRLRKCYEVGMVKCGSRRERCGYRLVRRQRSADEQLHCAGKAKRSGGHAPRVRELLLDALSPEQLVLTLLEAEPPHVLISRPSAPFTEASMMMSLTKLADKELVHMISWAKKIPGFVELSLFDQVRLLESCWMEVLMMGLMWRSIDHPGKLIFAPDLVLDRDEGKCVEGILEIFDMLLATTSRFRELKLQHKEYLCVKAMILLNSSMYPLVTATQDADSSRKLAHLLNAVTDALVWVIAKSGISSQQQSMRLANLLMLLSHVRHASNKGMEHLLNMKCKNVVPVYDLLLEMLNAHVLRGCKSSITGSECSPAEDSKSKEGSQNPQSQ

CCO[Si](C)(OCC)OCC
inactive: Potency [1] | outcome [2] | outcome [3] | Potency [4] | outcome [5] | outcome [6] | Potency [7] | Potency [8] | outcome [9] | Potency [10] | Potency [11] | Potency [12] | Potency [13] | Potency [14] | outcome [15]

CC1=CCC2C(C1)C2(C)C (configuration not stated)
inactive: outcome [16] | outcome [2] | Potency [17] | outcome [3] | Potency [4] | outcome [5] | outcome [6] | Potency [7] | outcome [9] | Potency [10] | Potency [11] | Potency [12] | Potency [18] | Potency [13] | Potency [14]
active: Potency [8] 17.2 µM

O=C(O)CCNC(=O)c1ccc(N=Nc2ccc(O)c(C(=O)O)c2)cc1
inactive: Potency [1] | outcome [2] | outcome [3] | Potency [19] | Potency [4] | outcome [5] | outcome [6] | Potency [7] | outcome [9] | Potency [10] | Potency [12] | Potency [13] | Potency [14] | outcome [15]

NS(=O)(=O)c1cc2c(cc1Cl)NC(CSCc1ccccc1)=NS2(=O)=O
inactive: Potency [1] | outcome [2] | outcome [3] | Potency [19] | Potency [4] | outcome [5] | Potency [20] | outcome [6] | Potency [7] | Potency [8] | Potency [11] | Potency [12] | Potency [13] | Potency [14] | outcome [15]

COc1cccc(Br)c1
inactive: outcome [16] | outcome [2] | Potency [17] | outcome [3] | outcome [5] | Potency [20] | outcome [6] | Potency [7] | Potency [8] | outcome [9] | Potency [10] | Potency [11] | Potency [12] | Potency [18] | Potency [13]

CC(C)=CCC/C(C)=C/C(=O)O
inactive: Potency [1] | outcome [2] | outcome [3] | Potency [4] | outcome [5] | Potency [20] | outcome [6] | Potency [7] | Potency [11] | Potency [12] | Potency [13] | Potency [14]

N[C@@H](CS)C(=O)O
inactive: Potency [1] | outcome [2] | Potency [4] | outcome [5] | Potency [20] | outcome [6] | Potency [7] | Potency [11] | Potency [12] | Potency [13] | outcome [15]

CCc1cc(S(=O)(=O)O)c2cc(C(C)C)cccc1-2
inactive: outcome [16] | outcome [2] | outcome [3] | PLD induction [19] -3.58% [at 7.66 µM] | Potency [4] | outcome [5] | Potency [20] | outcome [6] | Potency [7] | Potency [8] | outcome [9] | Potency [10] | Potency [11] | Potency [12] | Potency [13] | Potency [14] | outcome [15]

COc1cc(O)cc(O)c1
inactive: Potency [1] | outcome [2] | outcome [3] | Potency [19] | Potency [4] | outcome [5] | Potency [20] | outcome [6] | Potency [7] | Potency [8] | Potency [11] | Potency [12] | Potency [13] | Potency [14] | outcome [15]

NC(=O)Nc1nc2ccccc2[nH]1
inactive: Potency [1] | outcome [2] | outcome [3] | Potency [4] | outcome [5] | Potency [20] | outcome [6] | Potency [7] | outcome [9] | Potency [11] | Potency [12] | Potency [13] | Potency [14]

COc1ccc(NC(C)=O)cc1
inactive: outcome [16] | outcome [2] | Potency [17] | Potency [4] | outcome [5] | Potency [20] | outcome [6] | Potency [7] | Potency [8] | outcome [9] | Potency [11] | Potency [12] | Potency [18] | Potency [13] | outcome [15]

CCCCCCOC(=O)c1ccccc1O
inactive: outcome [16] | outcome [2] | Potency [17] | outcome [3] | Potency [4] | outcome [5] | Potency [20] | outcome [6] | Potency [7] | Potency [10] | Potency [11] | Potency [18] | Potency [13] | Potency [14] | outcome [15]

COC(=O)[C@H]1[C@H]2C[C@@H]3c4[nH]c5cc(OC)ccc5c4CCN3C[C@H]2C[C@@H](OC(=O)COc2ccc(OC)cc2)[C@@H]1OC
inactive: Potency [1] | outcome [2] | outcome [3] | Potency [19] | Potency [4] | outcome [5] | Potency [20] | outcome [6] | Potency [7] | Potency [8] | outcome [9] | Potency [11] | Potency [14] | outcome [15]

O=C(O)c1cccc(C(=O)O)n1
inactive: Potency [1] | outcome [2] | outcome [3] | Potency [4] | outcome [5] | Potency [20] | outcome [6] | Potency [7] | Potency [8] | outcome [9] | Potency [10] | Potency [11] | Potency [12] | Potency [13] | outcome [15]

CCCc1ccc(N)cc1
inactive: Potency [1] | outcome [2] | outcome [3] | Potency [4] | outcome [5] | Potency [20] | outcome [6] | Potency [7] | Potency [8] | outcome [9] | Potency [10] | Potency [11] | Potency [12] | Potency [13] | Potency [14] | outcome [15]

Cc1cc(C)c(NC(=O)CN(CC(=O)O)CC(=O)O)c(C)c1Br
inactive: outcome [16] | outcome [2] | Potency [19] | outcome [5] | Potency [20] | outcome [6] | Potency [7] | Potency [8] | Potency [11] | Potency [12] | Potency [13]

CCCCN(CCO)CCO
inactive: outcome [16] | outcome [2] | outcome [3] | Potency [4] | outcome [5] | Potency [20] | outcome [6] | Potency [7] | outcome [9] | Potency [11] | Potency [12] | Potency [13] | Potency [14]
